# Source: PubChem BioAssay (National Center for Advancing Translational Sciences (NCATS))
# IL1B secr inh: inhibitors of inflammasome signaling (IL-1 beta secretion); THP-1 LPS/ATP IL-1B secretion, AlphaLISA, 16 h; stronger effect = lower value; activity change, % at 57.5 µM; 4.7% of 360,000 active; AID 743279; in the data active = activity change below about -50%; inconclusive = mostly about -30% to -49%
#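 THP-1 cells pretreated 1 hr with compounds (up to 57.5 uM final), then stimulated with LPS (250 ng/mL final) plus ATP (1.25 mM final); secreted IL-1B measured by AlphaLISA after 16 hr, decreased signal indicating inhibition.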
# RORg inh: inhibitors of mouse ROR gamma transcriptional activity | Drosophila S2 Gal4-RORgamma UAS-luciferase reporter, 20 h | 5.4% of 310,000 active | Potency, µM (titrated, usually from 53.6 µM), most hits filed as inhibitors | AID 2551; also: nearly all actives have a fitted effect of over 60% in size
#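 In this cell-based reporter format, copper sulfate (700 uM final) drives Gal4–ROR gamma fusion expression from a metallothionein promoter in Drosophila Schneider cells; compounds preincubated 1 hr, reporter read after 20 hr at ambient temperature.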
# ELG1 DNA repair: ELG1-dependent DNA repair inhibition. 2.3% of 330,000 active. AID 504467. Potency, µM (titrated, usually from 46.1 µM), hits mostly inhibitors. HEK293T ELG1-luciferase reporter, luminescence, 16 h; DNA damage induced by 5-fluorouridine; also: nearly all actives have a fitted effect of over 55% in size
#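 Overnight (16 hr) co-exposure of 2,000 cells/well to 5-fluorouridine and compound at 37 °C preceded detection. Luciferase was quantified via ONE-Glo luminescence; loss of signal denotes inhibition.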
# Gal4-VP16 FLuc: counter-screen for ROR gamma inhibitors: Gal4-VP16 reporter. Drosophila S2 Gal4-VP16 UAS-luciferase, luminescence, 20 h. Potency, µM (series often up to 53.6 µM), usual class: inhibitors. 3.5% of 310,000 active. AID 2546;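 also: Gal4-VP16 expression switched on by copper sulfate through the metallothionein promoter; nearly all actives have a fitted effect of over 50% in size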
# TDP1 cell noCPT: qHTS for Inhibitors of human tyrosyl-DNA phosphodiesterase 1 (TDP1): qHTS in cells in absence of CPT. DT40 Tdp1-/- hTDP1 cells, no CPT, ATP luminescence, 48 h. Potency, µM (highest dose often 46.2 µM), usual class: inhibitors. 15% of 420,000 active. AID 686978, 2013; also: nearly all actives have a fitted effect of over 55% in size
#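 Seeded 400 DT40-hTDP1 cells/well (vehicle DMSO, no 20 nM CPT); pinned compounds; ≥48 hr at 37 °C; CellTiter-Glo luminescence as viability measure.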
# TDP1 cell CPT: DT40-hTDP1 cell growth loss with CPT. chicken DT40 Tdp1-/-;hTDP1 cells + 20 nM CPT, ATP luminescence, 48 h. Potency, µM (titrated, usually from 46.2 µM), most hits filed as inhibitors. 12% of 420,000 active; also: nearly all actives have a fitted effect of over 55% in size
#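 Chicken DT40 Tdp1-/- cells complemented with human TDP1, 400 cells/well, exposed to compounds plus 20 nM camptothecin for at least 48 h at 37 C; viability read as ATP content by CellTiter-Glo luminescence.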
# A number is an active result; - = inactive; ? = inconclusive; . = no result given; [ ] = remark or other dose. Hits are enriched below; roughly 21% of the tested compounds scored in any of these assays. Unless noted, calls follow the shape of the dose curve; as a rule, active = well fitted curve in the direction sought with a large enough effect; inconclusive = small, poorly fitted or top-dose-only effect, or another doubt; inactive = no such curve, though single readings can be large; an effect the other way counts as inactive or inconclusive.
SMILES,IL1B secr inh,RORg inh,ELG1 DNA repair,Gal4-VP16 FLuc,TDP1 cell noCPT,TDP1 cell CPT
Clc1ccc(/C=C/c2ccnc3ccccc23)cc1,.,.,.,.,8.9µM,10µM
Oc1ccc2ccccc2c1N=Nc1ccccc1F,-,-,-,-,?,-
Cc1ccc2[nH]c(=S)cc(C)c2c1,-,16µM,-,?,?,?
NC(=O)[C@@H]1CC2(CC(c3cccc(NC(=O)COc4ccc(Cl)cc4)c3)=NO2)CN1C(=O)c1ccccc1 (stereo partly drawn),-65,?,-,-,?,?
CCN1C(=O)[C@H]2[C@H]3[C@H](O)[C@H](O)C/C(=N/OC)[C@@H]3CC[C@@H]2C1=O,.,-[10 µM],.,-[10 µM],.,.
O=C(CCc1ccccc1)Nc1nnc(-c2ccccn2)o1,-,?,-,?,-,-
CCCC(=O)Nc1ccc(C(=O)NCCc2ccc(F)cc2)cc1,-,-,?,-,-,-
COC(CNC(=O)c1cccnc1)OC,-,-,-,-,-,-
CC(C)Cn1c(-c2cccs2)nc2ccccc21,-,-,?,?,?,16µM
COc1ccc(C)cc1NC(=O)C1CCN(S(=O)(=O)c2cc(Br)cc3c2N(C(C)=O)CC3)CC1,.,.,.,.,-,-
O=C(COC(=O)C1(c2ccccc2)CC1)NNC(=O)c1ccccc1,-,.,-,.,-,-
CC(=O)c1ccc2c(c1)OCCOCCOCCO2,-,-,-,-,-,-
CC1(C)CC(O)CC(C)(C)N1CC(O)COCc1ccccc1 (stereo not drawn),-,-,-,-,-,-
COc1ccc(C2CC(c3ccccc3O)=NN2C(=O)c2ccccc2)cc1OC (stereo not drawn),-,-,-,-,-,?
CC(C)[C@H](NC(=O)c1ccc(C(C)(C)C)cc1)C(=O)Nc1nnc(C2CC2)s1,-,-,-,-,?,23µM
COc1ccc(NC(=O)c2cc(=O)c3ccccc3o2)cc1Cl,-,-[1.91 µM],-,-,-,-
CCC(=O)N1CCN(c2nc3ccc(Br)cc3s2)CC1,-,-,?,-,18µM,?
CSc1ncccc1C(=O)N1CCOc2ccc(C(C)(O)CCn3cccn3)cc2C1 (stereo not drawn),.,.,.,.,-,-
CC12CCC(C/C1=N\N=C1\NC(=O)/C(=C\c3ccc(Cl)cc3)S1)C2(C)C (stereo not drawn),-57,?,?,10µM,?,?
O=[N+]([O-])c1cccc(S(=O)(=O)Nc2nc3ccccc3nc2Nc2cccc(S(=O)(=O)N3CCCCC3)c2)c1,-,?,2.06µM,11.2µM,?,?
